For some of these results: Results with a measured potency or affinity are listed apart.
Experiments:
Design in all cases: scale not given: direction of the effect not stated beside the values
[1] = target: Protein translocase subunit SecA (Escherichia coli (strain K12)) (UniProt P10408); test: Assay to Identify E. coli SecA ATPase Inhibitors; format: functional; details: 30 µM
[2] = target: T1, Ubiquitin-activating enzyme e1, putative (Leishmania donovani (strain BPK282A1)) (UniProt E9BSI1); test: Leishmania donovani Ubiquitin Activating Enzyme (LdE1); format: functional; details: 30 µM
T1 sequence (whole entry): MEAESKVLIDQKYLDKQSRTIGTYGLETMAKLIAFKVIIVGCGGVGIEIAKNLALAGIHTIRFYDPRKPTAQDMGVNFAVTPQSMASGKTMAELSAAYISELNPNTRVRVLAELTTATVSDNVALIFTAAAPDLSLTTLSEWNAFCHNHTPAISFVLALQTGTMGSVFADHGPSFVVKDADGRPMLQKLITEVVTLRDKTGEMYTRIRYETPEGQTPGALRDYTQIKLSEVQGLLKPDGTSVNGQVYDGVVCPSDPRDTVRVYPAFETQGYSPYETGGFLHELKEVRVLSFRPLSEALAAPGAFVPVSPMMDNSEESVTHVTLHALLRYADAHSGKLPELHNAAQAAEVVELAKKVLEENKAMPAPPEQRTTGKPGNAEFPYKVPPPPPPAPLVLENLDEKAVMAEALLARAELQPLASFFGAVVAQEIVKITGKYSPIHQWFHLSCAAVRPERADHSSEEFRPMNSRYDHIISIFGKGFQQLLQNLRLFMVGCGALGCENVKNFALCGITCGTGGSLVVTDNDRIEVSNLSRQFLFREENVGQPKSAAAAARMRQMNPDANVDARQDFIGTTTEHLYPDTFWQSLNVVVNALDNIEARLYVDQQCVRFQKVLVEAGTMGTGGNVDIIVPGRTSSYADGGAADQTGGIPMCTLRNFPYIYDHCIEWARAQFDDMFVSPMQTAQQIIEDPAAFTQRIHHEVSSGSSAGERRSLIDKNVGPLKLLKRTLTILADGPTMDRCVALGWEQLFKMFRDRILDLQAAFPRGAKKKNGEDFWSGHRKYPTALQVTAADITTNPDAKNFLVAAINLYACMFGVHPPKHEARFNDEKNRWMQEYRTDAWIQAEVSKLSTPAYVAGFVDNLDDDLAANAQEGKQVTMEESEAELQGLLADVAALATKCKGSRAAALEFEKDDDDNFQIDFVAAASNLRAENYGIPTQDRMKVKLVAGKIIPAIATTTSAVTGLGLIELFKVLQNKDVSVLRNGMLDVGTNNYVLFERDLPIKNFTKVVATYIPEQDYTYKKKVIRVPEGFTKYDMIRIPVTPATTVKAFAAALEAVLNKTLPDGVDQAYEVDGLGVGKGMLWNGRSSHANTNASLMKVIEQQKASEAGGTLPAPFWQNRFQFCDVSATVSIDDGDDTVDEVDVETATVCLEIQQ

[3] = target: AMP-activated protein kinase, AMPK (Homo sapiens) (UniProt P54646+O43741+P54619+Q9UGJ0+Q9Y478+Q13131+Q9UGI9); test: AMP-dependent Kinase enzyme assay. An in vitro enzyme assay that detects ADP turnover that is directly proportional to AMPK activity. This uses naive AMPK that is activated during the assay with MK-8722; format: functional; details: 30 µM
[4] = target: Sialic acid-binding Ig-like lectin 9 (Homo sapiens) (UniProt Q9Y336); test: Hs-Siglec9 ALPHAscreen SOP 20170721; details: 10 µM
Trypanosoma cruzi = test: Trypanosoma cruzi phosphomannomutase and mannose-1-phosphate guanylyltransferase assay; format: functional; details: 10 µM
[5] = target: T2, Arginase-2, mitochondrial (Homo sapiens) (UniProt P78540); test: in vitro enzyme assay to detect the production of urea directly proportional to the activity of Arginase II; format: functional; details: 33.3 µM; note: in the data most compounds retested in dose-response had high values
T2 sequence (whole entry): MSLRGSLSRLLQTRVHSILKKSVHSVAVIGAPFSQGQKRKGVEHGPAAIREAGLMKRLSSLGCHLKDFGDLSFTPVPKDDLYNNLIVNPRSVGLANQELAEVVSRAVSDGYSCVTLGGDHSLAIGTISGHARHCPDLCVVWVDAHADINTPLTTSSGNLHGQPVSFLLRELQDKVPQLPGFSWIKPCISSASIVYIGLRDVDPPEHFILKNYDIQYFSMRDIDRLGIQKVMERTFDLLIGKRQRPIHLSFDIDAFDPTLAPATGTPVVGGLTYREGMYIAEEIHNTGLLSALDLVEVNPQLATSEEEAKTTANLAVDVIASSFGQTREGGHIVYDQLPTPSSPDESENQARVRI

[6] = target: T3, Proteasome subunit beta (Trypanosoma cruzi) (UniProt O96673); test: Trypanosoma cruzi proteasome chymotrypsin-like activity (TcProtChymo) assay.; note: in the data most compounds retested in dose-response had high values; format: functional; details: 9.37 µM
T3 sequence (whole entry): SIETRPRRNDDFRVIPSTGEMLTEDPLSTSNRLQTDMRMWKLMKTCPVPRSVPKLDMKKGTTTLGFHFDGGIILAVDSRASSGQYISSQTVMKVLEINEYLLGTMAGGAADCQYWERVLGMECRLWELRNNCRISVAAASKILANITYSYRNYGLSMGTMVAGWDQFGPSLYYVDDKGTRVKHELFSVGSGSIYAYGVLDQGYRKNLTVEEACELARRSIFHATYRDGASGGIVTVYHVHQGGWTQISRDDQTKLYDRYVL

Homo sapiens = organism: Homo sapiens; test: To identify inhibition of the IFN signalling (Jak-Stat) pathway via expression of an eGFP reporter gene under the control of an IFN-stimulated response element (ISRE) containing MxA promoter.; format: functional; details: 30 µM
[7] = target: T4, Tyrosyl-tRNA synthetase, putative (Trypanosoma cruzi (strain CL Brener)) (UniProt Q4DSP6); test: Trypanosoma cruzi tyrosyl tRNA synthetase (TcYRS) _High Tyrosine SOP; format: functional; details: 30 µM; note: in the data most compounds retested in dose-response had high values
T4 sequence (whole entry): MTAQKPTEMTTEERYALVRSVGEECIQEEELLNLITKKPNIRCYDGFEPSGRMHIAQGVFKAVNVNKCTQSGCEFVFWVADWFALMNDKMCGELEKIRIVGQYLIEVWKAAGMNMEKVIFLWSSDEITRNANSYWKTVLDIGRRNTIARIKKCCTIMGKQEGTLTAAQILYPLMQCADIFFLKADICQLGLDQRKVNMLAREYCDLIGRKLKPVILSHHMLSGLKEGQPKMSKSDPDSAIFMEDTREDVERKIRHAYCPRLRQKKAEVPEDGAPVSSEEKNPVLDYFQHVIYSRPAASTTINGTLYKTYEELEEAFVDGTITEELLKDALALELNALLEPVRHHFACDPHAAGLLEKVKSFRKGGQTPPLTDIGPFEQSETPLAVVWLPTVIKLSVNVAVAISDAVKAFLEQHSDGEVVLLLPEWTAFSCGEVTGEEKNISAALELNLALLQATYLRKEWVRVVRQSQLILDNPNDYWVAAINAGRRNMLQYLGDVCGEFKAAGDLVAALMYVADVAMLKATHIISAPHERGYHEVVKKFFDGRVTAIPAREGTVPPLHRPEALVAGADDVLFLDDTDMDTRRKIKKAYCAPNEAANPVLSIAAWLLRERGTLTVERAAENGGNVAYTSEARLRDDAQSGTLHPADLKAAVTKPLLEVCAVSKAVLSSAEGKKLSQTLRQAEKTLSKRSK

[8] = target: T4, Tyrosyl-tRNA synthetase, putative (Trypanosoma cruzi (strain CL Brener)); test: Trypanosoma cruzi tyrosyl tRNA synthetase (TcYRS) SOP; format: functional; details: 30 µM
[9] = target: Chromo domain-containing protein 1 (Saccharomyces cerevisiae (strain ATCC 204508 / S288c) (Baker's yeast)) (UniProt P32657); test: ScCHD-1 Enzyme Inhibition Assay; format: functional; details: 30 µM; note: in the data most compounds retested in dose-response had high values
Sequence of Chromo domain-containing protein 1 (Saccharomyces cerevisiae (strain ATCC 204508 / S288c) (Baker's yeast)) (P32657 whole entry, the tested form may be a part): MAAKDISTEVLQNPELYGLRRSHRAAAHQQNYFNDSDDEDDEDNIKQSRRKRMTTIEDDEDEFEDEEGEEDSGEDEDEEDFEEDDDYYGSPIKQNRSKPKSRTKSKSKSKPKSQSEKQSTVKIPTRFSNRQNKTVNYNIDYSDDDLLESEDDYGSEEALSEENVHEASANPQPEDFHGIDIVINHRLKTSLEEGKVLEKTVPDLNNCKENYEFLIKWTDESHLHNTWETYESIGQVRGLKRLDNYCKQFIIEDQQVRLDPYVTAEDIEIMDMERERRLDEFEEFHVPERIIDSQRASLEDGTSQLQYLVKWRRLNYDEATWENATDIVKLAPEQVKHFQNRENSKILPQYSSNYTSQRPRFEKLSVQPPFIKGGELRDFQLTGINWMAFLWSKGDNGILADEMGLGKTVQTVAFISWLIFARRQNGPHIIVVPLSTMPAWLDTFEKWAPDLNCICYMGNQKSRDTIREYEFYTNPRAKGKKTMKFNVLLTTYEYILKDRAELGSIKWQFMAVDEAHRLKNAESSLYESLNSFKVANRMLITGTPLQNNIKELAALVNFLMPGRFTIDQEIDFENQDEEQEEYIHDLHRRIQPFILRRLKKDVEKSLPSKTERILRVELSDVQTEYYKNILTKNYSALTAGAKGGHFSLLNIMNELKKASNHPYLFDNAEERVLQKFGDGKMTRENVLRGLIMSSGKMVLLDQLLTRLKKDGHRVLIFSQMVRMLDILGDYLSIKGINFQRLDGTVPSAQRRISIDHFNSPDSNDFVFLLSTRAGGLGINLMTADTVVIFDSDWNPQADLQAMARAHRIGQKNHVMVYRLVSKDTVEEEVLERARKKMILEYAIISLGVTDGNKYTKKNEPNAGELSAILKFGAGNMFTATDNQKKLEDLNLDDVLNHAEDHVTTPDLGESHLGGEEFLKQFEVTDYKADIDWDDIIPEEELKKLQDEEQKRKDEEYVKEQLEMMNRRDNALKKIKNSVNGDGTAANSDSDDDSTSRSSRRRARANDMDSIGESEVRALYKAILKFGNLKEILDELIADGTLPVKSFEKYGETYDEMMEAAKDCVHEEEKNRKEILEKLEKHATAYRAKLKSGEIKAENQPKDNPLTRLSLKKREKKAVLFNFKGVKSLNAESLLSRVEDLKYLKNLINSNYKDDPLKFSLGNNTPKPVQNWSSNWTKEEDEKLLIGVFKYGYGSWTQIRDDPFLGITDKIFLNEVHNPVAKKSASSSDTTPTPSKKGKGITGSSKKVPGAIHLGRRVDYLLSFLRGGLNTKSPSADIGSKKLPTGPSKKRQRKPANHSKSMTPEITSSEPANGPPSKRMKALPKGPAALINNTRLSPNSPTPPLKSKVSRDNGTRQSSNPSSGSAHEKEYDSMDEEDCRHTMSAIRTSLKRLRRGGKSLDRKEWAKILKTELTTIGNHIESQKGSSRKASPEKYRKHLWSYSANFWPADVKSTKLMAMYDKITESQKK

Sequence of Sialic acid-binding Ig-like lectin 9 (Homo sapiens) (Q9Y336 whole entry): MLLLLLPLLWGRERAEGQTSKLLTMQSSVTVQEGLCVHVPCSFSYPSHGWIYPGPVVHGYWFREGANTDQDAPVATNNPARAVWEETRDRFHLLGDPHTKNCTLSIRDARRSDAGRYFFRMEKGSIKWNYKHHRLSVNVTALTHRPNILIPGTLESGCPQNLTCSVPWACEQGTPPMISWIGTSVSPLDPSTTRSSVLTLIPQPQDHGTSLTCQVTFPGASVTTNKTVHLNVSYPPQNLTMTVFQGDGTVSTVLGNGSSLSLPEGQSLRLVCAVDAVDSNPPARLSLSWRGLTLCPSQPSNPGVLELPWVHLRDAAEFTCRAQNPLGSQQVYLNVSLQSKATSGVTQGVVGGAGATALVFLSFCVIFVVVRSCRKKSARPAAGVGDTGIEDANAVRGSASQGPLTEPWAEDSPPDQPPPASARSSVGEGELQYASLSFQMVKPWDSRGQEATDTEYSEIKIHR
Sequence of Protein translocase subunit SecA (Escherichia coli (strain K12)) (P10408 whole entry): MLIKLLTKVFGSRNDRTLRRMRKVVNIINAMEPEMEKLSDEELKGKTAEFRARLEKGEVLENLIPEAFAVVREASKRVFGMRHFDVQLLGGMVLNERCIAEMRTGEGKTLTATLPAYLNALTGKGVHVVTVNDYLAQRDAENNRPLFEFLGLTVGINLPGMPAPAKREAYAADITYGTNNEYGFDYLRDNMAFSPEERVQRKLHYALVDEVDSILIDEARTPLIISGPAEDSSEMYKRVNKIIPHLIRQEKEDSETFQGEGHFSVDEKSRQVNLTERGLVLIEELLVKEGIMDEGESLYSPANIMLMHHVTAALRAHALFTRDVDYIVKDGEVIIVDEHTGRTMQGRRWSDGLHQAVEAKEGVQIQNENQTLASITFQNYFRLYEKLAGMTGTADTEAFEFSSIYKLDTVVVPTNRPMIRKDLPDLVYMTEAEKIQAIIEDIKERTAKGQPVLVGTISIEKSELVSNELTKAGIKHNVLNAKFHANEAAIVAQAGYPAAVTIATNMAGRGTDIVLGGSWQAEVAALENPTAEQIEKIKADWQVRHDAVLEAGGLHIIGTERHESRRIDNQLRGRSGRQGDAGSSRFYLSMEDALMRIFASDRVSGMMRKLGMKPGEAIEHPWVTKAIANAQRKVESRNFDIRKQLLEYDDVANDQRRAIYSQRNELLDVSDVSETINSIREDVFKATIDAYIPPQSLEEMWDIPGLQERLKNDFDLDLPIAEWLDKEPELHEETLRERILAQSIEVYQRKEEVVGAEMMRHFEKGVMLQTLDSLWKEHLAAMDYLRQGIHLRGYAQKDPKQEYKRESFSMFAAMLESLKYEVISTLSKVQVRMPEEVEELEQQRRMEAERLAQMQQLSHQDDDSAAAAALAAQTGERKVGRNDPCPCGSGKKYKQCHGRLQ

Structure (SMILES) | Percent Effect [1] | Percent Effect [2] | Percent Effect [3] | Percent Effect [4] | Percent Effect (Trypanosoma cruzi) | Percent Effect [5] | Percent Effect [6] | Percent Effect (Homo sapiens) | Percent Effect [7] | Percent Effect [8] | Percent Effect [9]
N#Cc1ccc(C(=O)N2CCn3c(Cn4cccn4)cnc3C2)cc1 | -4.62% | 2.67% | 0.576% | 1.75% | -3.86% | -57.5% | 5.98% | -6.78% | 2.08% | 7.5% | -3.56%
CC[C@@]1(O)CCN(C(=O)c2ccsc2)C[C@H]1O | -3.94% | 4.17% | -1.21% | -6.46% | -2.82% | 3.09% | 12.3% | -3.4% | 4.21% | 5.13% | 0.37%
Cc1nc(CN(C)C2CCN(Cc3nc4ccccc4s3)C2)no1 (stereo not given) | -6.59% | 5.26% | -8.48% | 14.1% | 4.95% | 1.8% | 3.81% | -14.2% | 10.3% | 25.9% | -8.21%
N#Cc1ccc(F)c(CN2CCCC2Cn2cccn2)c1 (stereo not given) | -4.03% | -8.11% | -4.51% | 13.8% | 1.39% | -0.554% | -0.359% | 4.22% | 4.95% | 1.22% | 4.66%
Cc1cnn(C2CN(CC(O)c3ccc(F)cc3)C2)c1 (stereo not given) | 1.74% | -2.67% | -7.34% | 3.97% | 2.82% | 8.33% | 3.31% | 17.9% | 6.01% | 13.6% | 105%
CCc1c(C(=O)NCC(=O)OCC2CC2)cnn1-c1ccc(C)cc1 | -5.86% | 22.8% | 2.14% | -2.84% | 9.54% | 0.38% | 10.7% | 29% | 6.4% | 24.1% | -9.54%
Cc1cc(C)n(CC2CN(CC(=O)NC3CCCC3)CCO2)n1 (stereo not given) | -8.44% | 7.79% | 2.32% | -3.15% | -8.24% | -0.712% | 2.03% | 32.3% | 1.94% | 2.44% | -5.73%
COc1ccccc1S(=O)(=O)Nc1ccc2c(C(=O)O)c[nH]c2c1 | -5.95% | -10.4% | -64.6% | 10.9% | 8.05% | -4.98% | 8.28% | 14.3% | 0% | 12.2% | -7.94%
COCc1noc(C2(c3ccc(F)cc3)CCOCC2)n1 | 3.24% | 8.11% | 7.86% | 11.7% | -7.72% | -3.81% | 11.4% | 40.2% | 0.529% | -2.44% | -5.88%
Cn1cc(CNc2ncnc3c2CCN(Cc2ccsc2)CC3)cn1 | -6.16% | 13.3% | -5.59% | 29.3% | 4.97% | 7.29% | 17.1% | -4.35% | 4.92% | 16.1% | -0.968%
Cc1nc(N2CCN(C(=O)c3ccc(O)cc3)CC2)c2cnn(C)c2n1 | -0.631% | 0% | -5.77% | 5.23% | -2.74% | 1.6% | -2.88% | 15.3% | -2.46% | -6.17% | 0.501%
COCC1CN(Cc2ccc(C)o2)Cc2nnn(CC3CC3)c21 (stereo not given) | -3.94% | 2.6% | 4.37% | 2.36% | -2.46% | 2.76% | 0.832% | -1.19% | -2.15% | -1.24% | 5.36%
CSCCCN1CCn2nc(CNC(C)=O)cc2C1 | -4.2% | 0% | 6.86% | 4.06% | -7.05% | -0.455% | 8.16% | 27.3% | -1.07% | -2.5% | -4.5%
CN(Cc1cccc(F)c1)S(=O)(=O)N1CCOCC1 | -1.93% | 7.89% | 1.93% | -0.448% | -0.876% | -1.18% | 24.4% | 9.7% | 2.13% | 13% | -6.29%
Cc1ncccc1OC1(C(=O)NCCCN2CCOCC2)CCNCC1 | -0.6% | 5.41% | -5.62% | -0.0436% | -5.02% | 1.43% | 11.2% | 11% | 6.88% | 9.76% | -2.8%
COC(=O)CCNC(=O)C1CC(=O)N(C2CCCC2)C1 (stereo not given) | -4.42% | -2.7% | -0.395% | -6.64% | -0.781% | -2.08% | 5.83% | -6.8% | 1.98% | 6.1% | -2.5%
Cc1nc(C2CCCN2CC(=O)NCCOc2ccccc2)no1 (stereo not given) | -3.91% | 5.26% | -1.52% | 4.39% | 3.38% | -0.383% | 12.7% | -2.83% | 0.49% | 7.32% | -12.7%
Cc1nc(C2CCCN2C(=O)c2cc3c(s2)CCCC3)no1 (stereo not given) | -3.05% | 0% | 2.69% | 3.43% | 3.95% | 4.98% | 3.51% | 5.26% | -0.49% | 0% | 5.53%
CCCS(=O)(=O)NCC1CCOc2ccccc2C1 (stereo not given) | -7.2% | 0% | 3.87% | 5.88% | -5.61% | 17.9% | 5.32% | -3.37% | 0% | 6.17% | 3.34%
CC(C)c1nnc2n1CCN(C(=O)CN1Cc3ccccc3C1=O)C2 | -6.1% | 2.63% | -4.36% | 2.22% | 6.2% | -0.383% | 4.34% | 6.89% | 9.31% | 17.1% | -12.6%
